GLS inhibitor: blocks human kidney-isoform glutaminase activity | O94925 | GLS enzymatic activity, qHTS titration | Potency, µM (titrated, usually from 45.5 µM), without a hit: at the top dose activity change, negative = inhibition, hits mostly inhibitors | actives 0.21% (n = 410,000); further: on the % scale 0 is the no-effect control and ±100 the full control effect
Target sequence (O94925 whole entry, looked up, canonical isoform): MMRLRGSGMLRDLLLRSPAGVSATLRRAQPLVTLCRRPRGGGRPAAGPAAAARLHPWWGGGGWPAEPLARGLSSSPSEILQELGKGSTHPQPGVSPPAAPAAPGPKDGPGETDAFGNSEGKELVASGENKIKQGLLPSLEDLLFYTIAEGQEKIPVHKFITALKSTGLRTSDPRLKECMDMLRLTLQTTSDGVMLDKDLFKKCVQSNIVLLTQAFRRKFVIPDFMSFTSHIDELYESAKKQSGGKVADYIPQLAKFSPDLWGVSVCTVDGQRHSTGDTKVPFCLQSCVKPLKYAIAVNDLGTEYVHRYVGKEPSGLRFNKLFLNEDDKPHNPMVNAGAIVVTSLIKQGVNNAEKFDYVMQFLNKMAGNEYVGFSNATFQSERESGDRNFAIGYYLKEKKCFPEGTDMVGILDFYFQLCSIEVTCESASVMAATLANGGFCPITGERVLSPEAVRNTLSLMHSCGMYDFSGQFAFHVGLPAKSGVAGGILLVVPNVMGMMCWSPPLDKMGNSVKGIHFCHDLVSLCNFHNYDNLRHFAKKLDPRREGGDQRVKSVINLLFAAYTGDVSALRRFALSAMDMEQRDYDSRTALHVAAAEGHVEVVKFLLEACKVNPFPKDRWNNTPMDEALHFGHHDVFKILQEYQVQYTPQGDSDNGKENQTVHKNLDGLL
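Read-out is an Amplex red fluorescence increase coupled through glutamate oxidase and HRP, measured before and after 30 min room-temperature incubation. hKGA is in 45 mM KH2PO4 (pH 8.2) with 0.02% Tween-20; glutamine added as 1mM solution.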
G9a block: blocks human histone lysine methyltransferase G9a. Q96KQ7. G9a H3K9 monomethylation, AlphaScreen, 2 h. Potency, µM (top dose mostly 102 µM), without a hit: top-dose activity, negative = inhibition, hits mostly inhibitors. actives 8.8% (n = 350,000). AID 504332; further: on the % scale 0 is the no-effect control and ±100 the full control effect; nearly all actives have a fitted effect of over 75% in size
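Compounds were preincubated with 20 nM G9a for 15 min, after which biotinylated H3K9 peptide (500 nM) and SAM (20 uM) started a 2 h room-temperature reaction. Monomethylated product was quantified by antibody-based AlphaScreen chemiluminescence.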
HP1b binding inh: HP1-beta chromodomain-methylated histone interaction inhibition | AlphaScreen HP1-beta / biotin-H3K9me3 peptide binding | Potency, µM (highest dose often 114 µM), for inactives: at the highest dose activity change, negative = inhibition, usual class: inhibitors | AID 540317 | actives 0.56% (n = 390,000) | P83916; further: nearly all actives have a fitted effect of over 70% in size
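Compound inhibition of the preformed complex between 50 nM HP1-beta and 50 nM biotinylated H3K9me3 peptide was read by AlphaScreen. Buffer was PBS pH 7.4 with 0.01% Tween-20. Incubations ran 30 min at room temperature, with 10 ug/mL donor/acceptor beads.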
JMJD2A Tudor: inhibitors of human JMJD2A Tudor domain; AID 504339; O75164; AlphaScreen JMJD2A-Tudor / H3K4me3 peptide binding; Potency, µM (top dose mostly 114 µM), without a hit: at the top dose activity change, negative = inhibition, hits mostly inhibitors; actives 4.4% (n = 390,000); further: on the % scale 0 is the no-effect control and ±100 the full control effect; nearly all actives have a fitted effect of over 50% in size
BAZ2B inh: inhibitors of human BAZ2B bromodomain. Potency, µM (series often up to 114 µM), for the others: at the highest dose activity change, negative = inhibition, most hits filed as inhibitors. Q9UIF8. AlphaScreen BAZ2B-H3K14Ac peptide displacement. actives 4.4% (n = 360,000); further: on the % scale 0 is the no-effect control and ±100 the full control effect; nearly all actives have a fitted effect of over 60% in size
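BAZ2B (50 nM) with biotin-H3(5-23)K14Ac peptide (50 nM) in PBS pH 7.4, 0.01% Tween-20, preformed 30 min, then compound 30 min at room temperature; top concentration 110uM. AlphaScreen streptavidin donor/nickel chelate acceptor beads (10 ug/mL final), 20 min dark, signal read.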
* marks the source's active call; other numbers are inactive results; ? = inconclusive; / = no result shown; [ ] = remark or other dose. In the library only some 10% were active in any assay of this set; here they are far more common. The call rests on the fitted dose curve; in most records, active means well fitted curve in the direction sought with a large enough effect; inconclusive means small, poorly fitted or top-dose-only effect, or another doubt; inactive means no such curve, though single readings can be large; an effect the other way counts as inactive or inconclusive. Potency means the concentration at half of the fitted maximal effect.

SMILES	GLS inhibitor	G9a block	HP1b binding inh	JMJD2A Tudor	BAZ2B inh
OCCC1CN(C2CCN(c3ccccc3)CC2)CCN1Cc1ccc(F)c(F)c1 (stereo unspecified)	11%	?	18%	1%	-18%
O=C(O)c1ccc(Cl)c(S(=O)(=O)N(Cc2ccccc2)c2ccccc2)c1	14%	?	-20%	-12%	1%
COc1ccc(NC(=O)CSc2ncc(-c3ccc(F)cc3)n2Cc2ccco2)cc1	-8%	28µM*	?	56µM*	32µM*
CCC(C)Sc1ccc(-c2nc3ccc(C)cn3c2NCc2ccccc2)cc1OC (stereo unspecified)	1%	4%[2.33 µM]	0%	?	?
CCOC(=O)[C@]12CCC=C1N(Cc1cccc3ccccc13)C(=O)[C@H](CC(=O)N1CCCC1)C2	-6%	/	/	/	/
C/C(=N\NC(=O)c1ccc(NS(=O)(=O)c2cccs2)cc1)c1ccc(O)cc1O	?	/	36%	-16%	10µM*
COc1ccc2ccccc2c1C1CC(=O)N2CN(C3CCCCC3)CSC2=C1C#N (stereo unspecified)	-17%	1.6µM*	?	?	?
S=C1SC2(CCCCCC2)NC2=C1CCCCC2	6%	/	/	/	/
Cc1ccc(Nc2nnc(-c3ccc4c(c3)OCO4)o2)c(C)c1	-16%	25µM*	-14%	-11%	-10%
Cc1nc2ccccc2c(=O)n1-c1ccc(NC(=O)C(F)(F)F)cc1	3%	3%[59 µM]	9%	-3%	-3%
CN(CCCOc1ccccc1F)Cc1ccccc1	-3%	7.9µM*	?	20µM*	56µM*
CN1CCN(CCc2ccc(Cl)c(Cl)c2)CC1	/	42%[59 µM]	/	/	/
COc1cccc(CNC(=O)CCCN2C(=O)CSc3c2c(C)nn3-c2ccccc2)c1	5%	-3%[59 µM]	53%	-15%	-15%
O=C(NCc1ccc(F)cc1F)[C@@H]1CCCN1C(=O)[C@@H]1CCCN1C(=O)c1ccc(Cl)cc1	16%	/	/	/	/
Cc1ccccc1C(=O)NNC(=O)C(C)N1C(=O)c2ccccc2C1=O (stereo unspecified)	-3%	11µM*	20%	-14%	11%
COc1ccc(-c2nnn(CC(=O)N3CCN(c4ccc(F)cc4)CC3)n2)cc1	-8%	27%	7%	-2%[11.4 µM]	-21%
Cc1ccc(S(=O)(=O)N(C)C[C@@H]2OCc3cnnn3CCCC(=O)N([C@H](C)CO)C[C@@H]2C)cc1	0%	/	/	/	/
CCN(CC)C(=O)CN1CCN(c2ncccn2)CC1	-2%	5.6µM*	?	4.5µM*	25µM*
O=C(Nc1ccccc1C(=O)Nc1ccccc1C(=O)O)c1ccccc1	-29%	-2%	18%	-8%	-25%
Oc1c(C2=NCCNC(C(F)(F)F)=C2)ccc2ccccc12	0%	-108%[59 µM]	?	50µM*	25µM*
C[C@@H]1NC(=O)[C@H](CCCN=C(N)N)NC(=O)c2cc([N+](=O)[O-])cc(I)c2OCC[C@@H](C(N)=O)NC1=O	/	32µM*	/	/	?
Cc1cc(C2=NNC(=NC3CC3)SC2)c(C)n1-c1ccccc1F	33%	?	?	28µM*	?
Cc1nc2sc(C(N)=O)c(N)c2c(C)c1CC(=O)c1ccccc1	-7%	14µM*	56%	-12%	?
Nc1c(C(=O)Nc2cccc(Cl)c2Cl)sc2nc(-c3cccnc3)ccc12	0%	89µM*	64%	-12%	-2%
CCOC(=O)c1c(C)c(-c2ccccc2)n(CC(=O)NCCc2ccc(C)cc2)c1C	0%	-5%[59 µM]	21%	0%	2%
SMILES	GLS inhibitor	G9a block	HP1b binding inh	JMJD2A Tudor	BAZ2B inh
COc1ccc(S(=O)(=O)n2c([N+](=O)[O-])cnc2C)cc1OC	-5%	56µM*	72%	?	79µM*
CN(C)CCN(C(=O)c1ccc(S(=O)(=O)N(C)c2ccccc2)cc1)c1nc2cc3c(cc2s1)OCO3	-10%	35µM*	-14%	?	40µM*
Cc1[nH]c(=S)c(C#N)c(-c2ccco2)c1C(=O)N(C)C	-12%	3.5µM*	-25%	4µM*	-36%
CCN(CC)S(=O)(=O)c1cccc(NC(=O)CNC2CCCCCC2)c1	5%	35µM*	2%	50µM*	79µM*
COc1ccc(Cn2ncc3c4sc(C)cc4n(C)c3c2=O)cc1F	/	/	/	-3%	/
Cn1cnnc1SC1CCCCC1NS(=O)(=O)c1ccc(Cl)cc1 (stereo unspecified)	0%	13µM*	22%	-9%	?
CCN1CCN(C(=S)Nc2ccc(C(C)=O)cc2)CC1	4%	?	36%	-3%	-18%
CCn1c([N+](=O)[O-])nc2c1c(=O)[nH]c(=O)n2C	-2%	40µM*	-3%	-32%	-15%
CC1CCCN(CCCCOc2cccc(Br)c2)C1 (stereo unspecified)	4%	?	-14%	50µM*	50µM*
CN(C)c1ccc(NC(=O)CSc2nnc(-c3cccs3)n2Cc2ccco2)cc1	34%	10µM*	?	40µM*	45µM*
COc1ccc(O)c(/C=N/Nc2nc3ccccc3[nH]2)c1	-2%	?	48%	-2%	-34%
O=C(c1ccco1)N1CCc2[nH]nc(-c3ccccc3)c2C1	-6%	79µM*	42%	-15%	-33%
CC(C)c1cccc(-c2csc(C(O)c3cccc(Cl)c3)n2)c1 (stereo unspecified)	3%	/	/	/	/
COc1ccc2ccccc2c1C1CC(=O)N2CN(Cc3ccco3)CSC2=C1C#N (stereo unspecified)	-1%	0.56µM*	?	?	-27%
CC[C@H](C)C(N)c1cn([C@@H](CC(N)=O)C(=O)N2CCNCC2)nn1 (stereo partly specified)	1%	-13%[2.33 µM]	27%	-10%	?
O=C(C1=C(O)C(=O)N(CC2CCCO2)C1c1ccccc1)c1ccco1 (stereo unspecified)	0%	45µM*	-13%	-16%	-2%
Cc1ccc(-c2ccc(/C=C3\SC(N4CCOCC4)=NC3=O)o2)cc1	?	32µM*	-29%	-16%[11.4 µM]	/
COc1ccccc1C(=O)Nc1ccccc1C(=O)OCc1cc(=O)n2ccsc2n1	-2%	-3%[12.7 µM]	26%	-6%	-17%
COc1ccc(-c2ccc(-c3nc4ccc(C)cn4c3NC3CCCCC3)cc2OC)cc1	?	0%[2.33 µM]	-16%	40µM*	45µM*
COc1ccc(C2C(C(=O)c3ccco3)=C(O)C(=O)N2CC2CCCO2)cc1OC (stereo unspecified)	4%	50µM*	-28%	-31%	-36%
COC(=O)NC(NS(=O)(=O)c1ccccc1)(C(=O)OC)C(F)(F)F (stereo unspecified)	51%	12%	-1%	-13%	16%
COC(=O)C1CSc2[nH]c(=O)sc2C1c1ccc(O)c(OC)c1 (stereo unspecified)	1%	14µM*	2%	-20%	-32%
Cc1ccc(NC(=O)Nc2c(C)n(C)n(-c3ccccc3)c2=O)c(Cl)c1	19%	-6%[59 µM]	54%	-11%	8%
Cc1c(O)ccc2c(CN3CCN(Cc4ccccc4)CC3)cc(=O)oc12	24%	-13%	25%	-22%	2%
CCCNC(=O)c1cc(C2CCCCN2S(C)(=O)=O)on1 (stereo unspecified)	0%	/	/	/	/
COC(=O)c1ccc(N2NC(=O)/C(=C/c3ccc(-c4ccc(Cl)c(C(=O)O)c4)o3)C2=O)cc1	?	18µM*	?	56µM*	50µM*
CCc1ccc(C2C(C#N)=C(N)SC(N)=C2C#N)s1	-17%	40µM*	9%	-33%	-14%
